Where “and” joins values, the source holds several entries; their conditions need not be identical. Identical values can stand only once. Calls of active or inactive are those of the source. Unless noted, no stated cut-off is given here; in the data, active means inhibition above about 80%; inactive means the rest.
What was measured:
[1] = UWB1.289 ovarian carcinoma cell growth inhibition, synergistic combos for chromothripsis tumors, BGB or cisplatin combos (AID 1671456); conditions: UWB1.289 ovarian carcinoma cells, stronger effect = higher value;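 further: cells exposed to compound for four days; 0% = vehicle DMSO and 100% = killing by high DMSO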
[2] = LFS_MB_2R medulloblastoma cell growth inhibition, synergistic combos for chromothripsis tumors, cisplatin combos (AID 1671457); conditions: LFS_MB_2R medulloblastoma cells, stronger effect = higher value;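 further: cells exposed to compound for four days before readout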
[3] = MDA-MB-436 breast carcinoma cell growth inhibition, synergistic combos for chromothripsis tumors, BGB or cisplatin combos (AID 1671458; call rule not given here;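 further: cells exposed for 96 hours; 0% = vehicle DMSO and 100% = killing by high DMSO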); conditions: MDA-MB-436 breast carcinoma growth inhibition, drug combinations, stronger effect = higher value
[4] = UWB1.289_BRCA1 ovarian cancer growth, cell-based, BGB or cisplatin combinations (AID 1671459); conditions: UWB1.289 BRCA1 ovarian carcinoma, drug combinations, stronger effect = higher value
[5] = human astrocyte viability loss, single and combined drugs, cytotoxicity control for chromothriptic childhood tumor combination screen, cell-based, BGB or cisplatin IC20 combos (AID 1671460); conditions: Human astrocytes, drug combinations, stronger effect = higher value;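 further: cells exposed to compounds for 96 hours before viability readout; 0% = vehicle and 100% = killing control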
[6] = growth inhibition of BT084 medulloblastoma cells, cell-based, ICGC_MB145, cisplatin and BGB IC40 combos (AID 1671461); conditions: drug combinations, stronger effect = higher value;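 further: cells exposed to drugs for 96 hours; 0% = vehicle DMSO and 100% = high DMSO full killing control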
[7] = growth inhibition of RCMB18 medulloblastoma cells, cell-based, cisplatin and BGB IC40 combos (AID 1671462); conditions: stronger effect = higher value;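 further: cells exposed to compound for four days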
[8] = growth inhibition of CRL1545 osteosarcoma cells, cell-based, cisplatin and BGB IC20 combos (AID 1671464); conditions: stronger effect = higher value;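 further: cells exposed to compound for 96 hours before readout; 0% = vehicle DMSO and 100% = high DMSO killing control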
[9] = test system: F380Y; assay: modulators of BK channel variants, profiling panel, selectivity assay, cell-based, U2OS BacMam, thallium flux, beta subunits (AID 1259406;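 active means thallium flux through the channel raised or lowered by more than 3 SD from vehicle-only wells, actives on both sides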;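 further: initial slope of Thallos dye fluorescence rise after thallium is added; log ratio against the mean of 0.3% DMSO vehicle wells on the same plate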); conditions: at 30 µM
[10] = test system: F380Y/beta1; assay: as above; conditions: at 30 µM
[11] = test system: F380Y/beta2Delta; assay: as above; conditions: at 30 µM
[12] = test system: F380Y/beta4; assay: as above; conditions: at 30 µM
[13] = target: Calcium-activated potassium channel subunit alpha-1 (Homo sapiens) + Leucine-rich repeat-containing protein 26 (Homo sapiens) (UniProt Q12791+Q2I0M4); assay: as above; conditions: F380Y/Slo1WT/gamma1, at 30 µM
Sequence of Calcium-activated potassium channel subunit alpha-1 (Homo sapiens) + Leucine-rich repeat-containing protein 26 (Homo sapiens) (Q2I0M4 whole entry, looked up, one chain of several): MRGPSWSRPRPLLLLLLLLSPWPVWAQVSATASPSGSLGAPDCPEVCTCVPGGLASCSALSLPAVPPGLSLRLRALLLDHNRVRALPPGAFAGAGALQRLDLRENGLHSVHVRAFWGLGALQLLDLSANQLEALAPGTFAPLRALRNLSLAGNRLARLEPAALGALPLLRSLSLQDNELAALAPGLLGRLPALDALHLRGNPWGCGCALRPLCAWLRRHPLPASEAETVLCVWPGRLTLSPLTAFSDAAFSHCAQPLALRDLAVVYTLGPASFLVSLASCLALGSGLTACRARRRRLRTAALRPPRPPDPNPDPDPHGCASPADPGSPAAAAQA

[14] = test system: R275C; assay: as above; conditions: at 30 µM
[15] = test system: R275C/beta1; assay: as above; conditions: at 30 µM
[16] = test system: R275C/beta2Delta; assay: as above; conditions: at 30 µM
[17] = test system: R275C/beta4; assay: as above; conditions: at 30 µM
[18] = test system: R275C/Slo1WT/beta2; assay: as above; conditions: at 30 µM
[19] = measured here: inhibition with BGB combination, at 0.05 µM
[20] = measured here: inhibition with cisplatin combination, at 0.05 µM
[21] = measured here: combination with cisplatin, at 0.5 µM
[22] = measured here: combination with cisplatin, at 5 µM
[23] = measured here: BGB combination, at 0.5 µM
[24] = measured here: BGB combination, at 5 µM
[25] = measured here: cisplatin combination, at 0.5 µM
[26] = measured here: cisplatin combination, at 5 µM
[27] = BGB combination, concentration series, at 5 µM
[28] = cisplatin combination, concentration series, at 5 µM
[29] = measured here: combo with BGB IC20, at 0.5 µM
[30] = measured here: combo with cisplatin IC20, at 0.5 µM
[31] = cisplatin combination, at 0.5 µM
[32] = measured here: BGB IC40 combination 0.05 uM, at 0.05 µM
[33] = measured here: BGB IC40 combination, at 0.05 µM
[34] = measured here: with BGB IC20 combination, at 0.5 µM
[35] = measured here: with cisplatin IC20 combination, at 0.5 µM

CC(N)C12CC3CC(CC(C3)C1)C2 (stereo unspecified)
inhibition ([1]; at 0.5 µM): -6.71% (inactive)
inhibition [1, 19]: -27.7%
inhibition [1, 20]: -16.3%
inhibition ([2]; at 0.5 µM): -18.8% (inactive)
inhibition [2, 21]: -16.8%
inhibition [2, 22]: -59.2%
inhibition ([3]; at 0.5 µM): -35.4% (inactive)
inhibition [3, 23]: -21.6%
inhibition [3, 24]: -29.1%
inhibition [3, 25]: -60.5%
inhibition [3, 26]: -34.4%
inhibition [4, 27]: -31.1%
inhibition ([4]; at 0.5 µM): -16.9% (inactive)
inhibition [4, 28]: 2.74%
inhibition ([5]; at 0.5 µM): -10.5% (inactive)
inhibition [5, 29]: -8.28%
inhibition [5, 30]: -5.35%
inhibition ([6]; at 0.5 µM): -35.2% (inactive)
inhibition [6, 31]: -18.2%
inhibition ([6]; cisplatin combination, at 5 µM): -3.55%
inhibition [6, 32]: 9.42%
inhibition ([6]; single agent, at 5 µM): -34.6%
inhibition ([7]; at 0.5 µM): -21.2% (inactive)
inhibition ([7]; cisplatin combo, at 5 µM): -32.4%
inhibition [7, 33]: -22.9%
inhibition [7, 21]: -18.2%
inhibition ([7]; single agent, at 5 µM): -26.9%
inhibition ([8]; at 0.5 µM): -36.2% (inactive)
inhibition [8, 34]: -19.2%
inhibition [8, 35]: -48%
inhibition ([8]; single agent, at 0.05 µM): -83.2%
inhibition ([8]; single agent, at 5 µM): 0.3%
log fold change Tl+ flux [9]: 0.00103 (inactive)
log fold change Tl+ flux [10]: 0.0203 (inactive)
log fold change Tl+ flux [11]: 0.0577 (inactive)
log fold change Tl+ flux [12]: 0.0485 (inactive)
log fold change Tl+ flux [13]: 0.0164 (inactive)
log fold change Tl+ flux [14]: 0.0361 (inactive)
log fold change Tl+ flux [15]: -0.0211 (inactive)
log fold change Tl+ flux [16]: 0.0568 (inactive)
log fold change Tl+ flux [17]: 0.04 (inactive)
log fold change Tl+ flux [18]: 0.0291 (inactive)

CN(C)/N=N/c1nc[nH]c1C(N)=O
inhibition ([1]; at 0.5 µM): 18.9% (inactive) and 3.21% (inactive)
inhibition [1, 19]: 0.064% and -13.3%
inhibition [1, 20]: 3.6% and -43.6%
inhibition ([2]; at 0.5 µM): 10.1% (inactive) and -20.6% (inactive)
inhibition [2, 21]: 14.2% and -25.1%
inhibition [2, 22]: -36.9% and -16%
inhibition ([3]; at 0.5 µM): 1.6% (inactive) and -18.5% (inactive)
inhibition [3, 23]: 7.15% and -18%
inhibition [3, 24]: 1.32% and -19%
inhibition [3, 25]: 0.111% and -24.2%
inhibition [3, 26]: -5.49% and -14.5%
inhibition [4, 27]: 47.3% and 36.9%
inhibition ([4]; at 0.5 µM): 15.9% (inactive) and 4.03% (inactive)
inhibition [4, 28]: 53.7% and 25.2%
inhibition ([5]; at 0.5 µM): -0.79% (inactive) and 0.55% (inactive)
inhibition [5, 29]: -3.87% and 2.32%
inhibition [5, 30]: -4.67% and -1.77%
inhibition ([6]; at 0.5 µM): -1.62% (inactive) and -14.7% (inactive)
inhibition [6, 31]: -8.23% and -62.9%
inhibition ([6]; cisplatin combination, at 5 µM): 1.87% and -8.42%
inhibition [6, 32]: 46.6% and -5.42%
inhibition ([6]; single agent, at 5 µM): -9.68% and -13.7%
inhibition ([7]; at 0.5 µM): -1.34% (inactive) and -9.83% (inactive)
inhibition ([7]; cisplatin combo, at 5 µM): 6.92% and -42.9%
inhibition [7, 33]: -11.2% and -7.61%
inhibition [7, 21]: 10.1% and -9.31%
inhibition ([7]; single agent, at 5 µM): 3.33% and -8.99%
inhibition ([8]; at 0.5 µM): -2.87% (inactive) and -54.9% (inactive)
inhibition [8, 34]: -14.8% and -42.6%
inhibition [8, 35]: 0.906% and -63.6%
inhibition ([8]; single agent, at 0.05 µM): -1.35% and -67.8%
inhibition ([8]; single agent, at 5 µM): 10.4% and -50.2%

CCn1cc(C(=O)O)c(=O)c2cc(F)c(N3CCNC(C)C3)c(F)c21 (stereo unspecified)
inhibition ([1]; at 0.5 µM): -5.87% (inactive) and 3.27% (inactive)
inhibition [1, 19]: -15.8% and -6.81%
inhibition [1, 20]: -31.3% and -16.8%
inhibition ([2]; at 0.5 µM): -11.7% (inactive) and -17.4% (inactive)
inhibition [2, 21]: -16.5% and -22.2%
inhibition [2, 22]: -74.9% and -58.2%
inhibition ([3]; at 0.5 µM): -41.7% (inactive) and -18.1% (inactive)
inhibition [3, 23]: -27.8% and -13.8%
inhibition [3, 24]: -28.2% and -9.38%
inhibition [3, 25]: -66.9% and -25.1%
inhibition [3, 26]: -19.8% and -29.7%
inhibition [4, 27]: -32.2% and -2.47%
inhibition ([4]; at 0.5 µM): -9.31% (inactive) and 2.01% (inactive)
inhibition [4, 28]: -6.73% and 11.3%
inhibition ([5]; at 0.5 µM): -10.6% (inactive) and 4.2% (inactive)
inhibition [5, 29]: -11.6% and -0.829%
inhibition [5, 30]: -24.3% and -1.68%
inhibition ([6]; at 0.5 µM): -29.5% (inactive) and -34.2% (inactive)
inhibition [6, 31]: -4.32% and -19.8%
inhibition ([6]; cisplatin combination, at 5 µM): -10.2% and -20.4%
inhibition [6, 32]: -19.8% and -12.4%
inhibition ([6]; single agent, at 5 µM): -14.7% and -12.9%
inhibition ([7]; at 0.5 µM): -20.2% (inactive) and -5.16% (inactive)
inhibition ([7]; cisplatin combo, at 5 µM): -24.3% and 18.4%
inhibition [7, 33]: -16.8% and -25.7%
inhibition [7, 21]: -27.2% and 7.44%
inhibition ([7]; single agent, at 5 µM): -21.5% and -4.86%
inhibition ([8]; at 0.5 µM): -53.2% (inactive) and 15% (inactive)
inhibition [8, 34]: -48% and 1.95%
inhibition [8, 35]: -59.3% and 19.8%
inhibition ([8]; single agent, at 0.05 µM): -84.2% and 11.3%
inhibition ([8]; single agent, at 5 µM): -56% and 4.55%
